Source: ChEMBL document CHEMBL2218924, “A broad activity screen in support of a chemogenomic map for kinase signalling research and drug discovery” (Biochem J, 2013)

Biological target: Calcium/calmodulin-dependent protein kinase type II subunit gamma (Homo sapiens) (UniProt Q13555)
Settings: at 10 µM

Sequence of Calcium/calmodulin-dependent protein kinase type II subunit gamma (Homo sapiens) (Q13555 whole entry): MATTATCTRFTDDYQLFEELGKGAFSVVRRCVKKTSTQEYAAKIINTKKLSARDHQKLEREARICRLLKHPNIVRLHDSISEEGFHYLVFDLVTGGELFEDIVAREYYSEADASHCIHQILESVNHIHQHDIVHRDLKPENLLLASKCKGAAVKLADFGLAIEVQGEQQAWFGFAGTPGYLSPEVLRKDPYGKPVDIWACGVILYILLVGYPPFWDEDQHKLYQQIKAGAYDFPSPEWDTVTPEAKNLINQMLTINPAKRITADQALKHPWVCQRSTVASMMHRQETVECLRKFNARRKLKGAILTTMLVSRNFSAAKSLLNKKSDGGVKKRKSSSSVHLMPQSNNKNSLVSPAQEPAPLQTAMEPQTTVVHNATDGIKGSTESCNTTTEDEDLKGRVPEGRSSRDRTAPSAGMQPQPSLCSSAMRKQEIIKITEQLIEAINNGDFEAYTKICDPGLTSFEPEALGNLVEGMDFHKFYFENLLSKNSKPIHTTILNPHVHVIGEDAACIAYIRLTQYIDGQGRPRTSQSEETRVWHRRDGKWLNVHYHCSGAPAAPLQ

Structure (SMILES) | residual activity
O=C(c1cc2cc(O)ccc2[nH]1)c1cc2cc(O)ccc2[nH]1 | 2%
CCCC(=O)Oc1ccc2[nH]c(C(=O)c3cc4ccccc4[nH]3)cc2c1 | 102%
Cc1cc(C)c(/C=C2\C(=O)Nc3ccccc32)[nH]1 | -1%
CC(C)[C@H](CO)Nc1nc(Nc2cc(N)cc(Cl)c2)c2ncn(C(C)C)c2n1 | 20%
CSc1nc(-c2ccc(F)cc2)c(-c2ccnc(NC(C)c3ccccc3)c2)[nH]1 (centres undefined) | 83%
O=S(=O)(NCCNC/C=C/c1ccc(Br)cc1)c1cccc2cnccc12 | 41%
Nc1nc(Nc2ccc(S(N)(=O)=O)cc2)nn1C(=O)c1c(F)cccc1F | 19%
O=C1NC(=O)C(c2c[nH]c3ccccc23)=C1c1c[nH]c2ccccc12 | 4%
COc1cc2c(cc1OC)-c1n[nH]c(Nc3cccc(F)c3)c1C2 | 60%
N#C/C(=C1/Nc2ccccc2S1)c1ccnc(NCCc2cccnc2)n1 | 21%
O=C(Nc1nc2ccccc2n1CCN1CCOCC1)c1cccc([N+](=O)[O-])c1 | 76%
N#Cc1c(NC(=O)c2cccc3ccccc23)sc2c1CCCC2 | 97%
O=C1Nc2ccccc2/C1=C\c1c(Cl)[nH]c2ccccc12 | 39%
Oc1cccc(-c2nc(N3CCOCC3)c3oc4ncccc4c3n2)c1 | 66%
Nc1nccc(-c2c(-c3ccc(F)cc3)ncn2C2CCNCC2)n1 | 62%
CN(C)S(=O)(=O)c1ccc2c(c1)/C(=C/c1cc3c([nH]1)CCCC3)C(=O)N2 | 12%
CCOC(=O)c1c(C)[nH]c(/C=C2\C(=O)Nc3ccccc32)c1C | 48%

Biological target: Calcium/calmodulin-dependent protein kinase type II subunit delta (Homo sapiens) (UniProt Q13557)
Settings: at 1 µM

Sequence of Calcium/calmodulin-dependent protein kinase type II subunit delta (Homo sapiens) (Q13557 whole entry): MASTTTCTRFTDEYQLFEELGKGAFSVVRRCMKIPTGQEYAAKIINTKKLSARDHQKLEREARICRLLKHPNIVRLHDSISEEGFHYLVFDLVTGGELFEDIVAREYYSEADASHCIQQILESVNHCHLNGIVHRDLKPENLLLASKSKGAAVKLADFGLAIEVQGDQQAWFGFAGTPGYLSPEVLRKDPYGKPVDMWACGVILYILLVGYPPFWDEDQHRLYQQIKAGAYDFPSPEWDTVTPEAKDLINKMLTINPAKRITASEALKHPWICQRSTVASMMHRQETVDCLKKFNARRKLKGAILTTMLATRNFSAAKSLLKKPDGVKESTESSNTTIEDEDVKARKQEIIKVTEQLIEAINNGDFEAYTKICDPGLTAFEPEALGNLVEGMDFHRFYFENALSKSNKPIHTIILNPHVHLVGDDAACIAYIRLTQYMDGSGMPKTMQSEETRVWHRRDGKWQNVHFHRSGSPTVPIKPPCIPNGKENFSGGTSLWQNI

Structure (SMILES) | residual activity
CN([C@@H](Cc1ccc(OS(=O)(=O)c2cccc3cnccc23)cc1)C(=O)N1CCN(c2ccccc2)CC1)S(=O)(=O)c1cccc2cnccc12 | 99%
O=C(c1cc2cc(O)ccc2[nH]1)c1cc2cc(O)ccc2[nH]1 | 23%
Cc1cc(C)c(/C=C2\C(=O)Nc3ccccc32)[nH]1 | 38%
CC(C)[C@H](CO)Nc1nc(Nc2cc(N)cc(Cl)c2)c2ncn(C(C)C)c2n1 | 80%
CSc1nc(-c2ccc(F)cc2)c(-c2ccnc(NC(C)c3ccccc3)c2)[nH]1 (centres undefined) | 102%
Nc1nc(Nc2ccc(S(N)(=O)=O)cc2)nn1C(=O)c1c(F)cccc1F | 75%
O=C1NC(=O)C(c2c[nH]c3ccccc23)=C1c1c[nH]c2ccccc12 | 28%
NC(=O)c1ccc(-c2nc(-c3ccc4c(c3)OCCO4)c(-c3ccccn3)[nH]2)cc1 | 100%
N#C/C(=C1/Nc2ccccc2S1)c1ccnc(NCCc2cccnc2)n1 | 83%
O=C(Nc1nc2ccccc2n1CCN1CCOCC1)c1cccc([N+](=O)[O-])c1 | 103%
O=C1C(Cl)=C(N2C(=O)CCC2=O)C(=O)c2ccccc21 | 97%
O=C1Nc2ccccc2/C1=C\c1c(Cl)[nH]c2ccccc12 | 87%
O=C1Cc2c([nH]c3ccc([N+](=O)[O-])cc23)-c2ccccc2N1 | 32%
Nc1nccc(-c2c(-c3ccc(F)cc3)ncn2C2CCNCC2)n1 | 100%
CCCCc1c(-c2ccc(O)cc2)[nH]c2nccnc12 | 62%
CN(C)S(=O)(=O)c1ccc2c(c1)/C(=C/c1cc3c([nH]1)CCCC3)C(=O)N2 | 18%
CCOC(=O)c1c(C)[nH]c(/C=C2\C(=O)Nc3ccccc32)c1C | 79%

Biological target: Calcium/calmodulin-dependent protein kinase type II subunit delta (Homo sapiens) (UniProt Q13557)
Settings: at 10 µM

Structure (SMILES) | residual activity
O=C(c1cc2cc(O)ccc2[nH]1)c1cc2cc(O)ccc2[nH]1 | 4%
CCCC(=O)Oc1ccc2[nH]c(C(=O)c3cc4ccccc4[nH]3)cc2c1 | 83%
Cc1cc(C)c(/C=C2\C(=O)Nc3ccccc32)[nH]1 | 9%
CC(C)[C@H](CO)Nc1nc(Nc2cc(N)cc(Cl)c2)c2ncn(C(C)C)c2n1 | 24%
CSc1nc(-c2ccc(F)cc2)c(-c2ccnc(NC(C)c3ccccc3)c2)[nH]1 (centres undefined) | 83%
O=S(=O)(NCCNC/C=C/c1ccc(Br)cc1)c1cccc2cnccc12 | 35%
Nc1nc(Nc2ccc(S(N)(=O)=O)cc2)nn1C(=O)c1c(F)cccc1F | 31%
O=C1NC(=O)C(c2c[nH]c3ccccc23)=C1c1c[nH]c2ccccc12 | 4%
NC(=O)c1ccc(-c2nc(-c3ccc4c(c3)OCCO4)c(-c3ccccn3)[nH]2)cc1 | 98%
N#C/C(=C1/Nc2ccccc2S1)c1ccnc(NCCc2cccnc2)n1 | 24%
O=C(Nc1nc2ccccc2n1CCN1CCOCC1)c1cccc([N+](=O)[O-])c1 | 85%
COc1cc2nccc(Oc3ccc(NC(=S)NC(=O)c4ccccc4C)cc3)c2cc1OC | 85%
O=C1C(Cl)=C(N2C(=O)CCC2=O)C(=O)c2ccccc21 | 99%
N#Cc1c(NC(=O)c2cccc3ccccc23)sc2c1CCCC2 | 88%
O=C1Nc2ccccc2/C1=C\c1c(Cl)[nH]c2ccccc12 | 34%
O=C1Cc2c([nH]c3ccc([N+](=O)[O-])cc23)-c2ccccc2N1 | 20%
Nc1nccc(-c2c(-c3ccc(F)cc3)ncn2C2CCNCC2)n1 | 56%
CCCCc1c(-c2ccc(O)cc2)[nH]c2nccnc12 | 22%
CN(C)S(=O)(=O)c1ccc2c(c1)/C(=C/c1cc3c([nH]1)CCCC3)C(=O)N2 | 13%
CCOC(=O)c1c(C)[nH]c(/C=C2\C(=O)Nc3ccccc32)c1C | 59%
